Experimental findings from PubChem BioAssay (NCI) are described below.

This is part of a sample that, as a whole, favours compounds with a hit. Of some 83,000 tested, about 20% had one in any assay.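 96-well plates, one dose, 48 hours. Percent growth reported; active if below 10.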 A number with no mark means an inactive call. Calls of active or inactive are those of the source.

What all share (test): NCI-60 one-dose screen, 48 h (100 = growth as untreated, 0 = no growth, -100 = all killed)
One test concerns SK-MEL-2 melanoma. The settings on record: 10 µM.
A further test relates to EKVX NSCLC. As to conditions: 10 µM.
The next test relates to SN12C renal. As to conditions: 10 µM.
The next test deals with TK-10 renal. The settings on record: 10 µM unless noted.
A further test concerns ACHN renal. As to conditions: 10 µM.
A further test deals with CAKI-1 renal. As to conditions: 10 µM.
In the next test the test system is A498 renal. As to conditions: 10 µM.
For a further test, the system named is CCRF-CEM leukemia. As to conditions: 10 µM.
The next test relates to RPMI-8226 leukemia. The settings on record: 10 µM.
In a further test the test system is OVCAR-8 ovarian. The settings on record: 10 µM.
A further test deals with OVCAR-5 ovarian. As to conditions: 10 µM.
The subject of the next test is OVCAR-4 ovarian. As to conditions: 10 µM.
Another test relates to SK-OV-3 ovarian. As to conditions: 10 µM.
In a further test the test system is IGROV1 ovarian. The settings on record: 10 µM.
A further test has as its system OVCAR-3 ovarian. The settings on record: 10 µM.
The subject of another test is HS 578T breast. The settings on record: 10 µM.
The subject of another test is NCI/ADR-RES ovarian. The settings on record: 10 µM.
In the next test the test system is SR leukemia. As to conditions: 10 µM.
The next test has as its system MOLT-4 leukemia. The settings on record: 10 µM.

Regarding `c1csc(-c2cc(-c3cc(-c4cccs4)[nH]n3)n[nH]2)c1`, the growth in the test on SK-MEL-2 melanoma is 132%; in the test on EKVX NSCLC, 64.8%; with SN12C renal it was 97.4%; in the test with TK-10 renal, 162%; in the test with ACHN renal, 92.7%; in the test on CAKI-1 renal, 79.6%. The growth in the test on A498 renal is 139%; with CCRF-CEM leukemia, 66.1%; with RPMI-8226 leukemia, 94.6%; in the test on OVCAR-8 ovarian, 104%; with OVCAR-5 ovarian, 104%; in the test on OVCAR-4 ovarian, 101%. Also, the growth with SK-OV-3 ovarian is 97%; in the test with IGROV1 ovarian, 89.3%; in the test on OVCAR-3 ovarian, 118%; in the test with HS 578T breast it was 74.6%; with NCI/ADR-RES ovarian, 99.5%.
On to `O=C1C=CC2=C3c4cc(O)c(O)cc4CC3(O)COC2=C1O` (stereo not drawn), for which the growth in the test on SK-MEL-2 melanoma was 87.3%; with EKVX NSCLC, 101%; with SN12C renal, 104%; in the test with TK-10 renal, 101%; in the test with ACHN renal it was 111%; in the test with CAKI-1 renal, 111%. The growth in the test on A498 renal was 99.1%; in the test with CCRF-CEM leukemia, 104%; in the test on SR leukemia, 109%; in the test with RPMI-8226 leukemia, 90%; with OVCAR-8 ovarian, 97.2%; in the test on OVCAR-5 ovarian, 104%. In addition, the growth with SK-OV-3 ovarian is 113%; with OVCAR-3 ovarian, 123%; with HS 578T breast it was 115%; with NCI/ADR-RES ovarian, 101%.
On to `CCOC(=O)/C(=C/c1ccc(OC)cc1)N(CC)CC`, for which the growth in the test on SK-MEL-2 melanoma is 103%; in the test on EKVX NSCLC, 106%; with SN12C renal it was 102%; in the test on TK-10 renal, 107%; with ACHN renal, 113%; in the test on CAKI-1 renal it was 103%. For the same compound, the growth with A498 renal is 109%; with CCRF-CEM leukemia it was 100%; in the test with MOLT-4 leukemia, 99%; with RPMI-8226 leukemia, 102%; in the test with OVCAR-8 ovarian, 99.9%; in the test on OVCAR-5 ovarian, 113%. Also, the growth is 116% in the test with OVCAR-4 ovarian; 116% in the test on SK-OV-3 ovarian; 106% with IGROV1 ovarian; 106% with OVCAR-3 ovarian; 93.7% in the test with HS 578T breast; 107% in the test on NCI/ADR-RES ovarian.
For `CC(=O)NC(N)=S`, the growth with SK-MEL-2 melanoma is 111%; with EKVX NSCLC, 118%; with SN12C renal, 104%; in the test on TK-10 renal, 100%; in the test with ACHN renal, 104%; in the test with CAKI-1 renal, 100%. Also, the growth in the test on CCRF-CEM leukemia was 86.7%; with MOLT-4 leukemia it was 77.4%; in the test on SR leukemia, 90.4%; in the test on RPMI-8226 leukemia it was 103%; in the test with OVCAR-8 ovarian, 104%; with OVCAR-5 ovarian, 116%. Besides, the growth was 111% in the test on OVCAR-4 ovarian; 121% in the test with IGROV1 ovarian; 119% in the test on OVCAR-3 ovarian; 115% in the test with HS 578T breast; 110% in the test with NCI/ADR-RES ovarian.
With `CCOC(=O)c1cc(/C=C/c2ccc(Cl)cc2Cl)on1`, the growth in the test on SK-MEL-2 melanoma is 109%; in the test with EKVX NSCLC, 45.2%; in the test on SN12C renal, 70.8%; in the test on TK-10 renal, 155%; in the test with ACHN renal it was 2.04% (active); in the test on CAKI-1 renal, 42.9%. Also, the growth was 133% in the test on A498 renal; 19% in the test with CCRF-CEM leukemia; 32.5% in the test with MOLT-4 leukemia; 24.1% in the test on OVCAR-8 ovarian; 58.8% in the test with OVCAR-5 ovarian; 76% in the test on OVCAR-4 ovarian. In addition, the growth is 104% in the test with SK-OV-3 ovarian; 82.2% with IGROV1 ovarian; 24.4% in the test on OVCAR-3 ovarian; 71.8% in the test on HS 578T breast; -34.9% (active) in the test with NCI/ADR-RES ovarian.
With `COc1ccccc1NC(=O)C1=C(C)NC(C)=C(C(=O)Nc2ccccc2OC)C1c1cccc([N+](=O)[O-])c1`, the growth in the test on SK-MEL-2 melanoma was 79.6%; in the test on EKVX NSCLC, 44.1%; with SN12C renal, 68.4%; in the test on TK-10 renal, 97.4%; in the test on ACHN renal, 54.6%; in the test with CAKI-1 renal, 50.1%. In addition, the growth in the test on A498 renal was 128%; with CCRF-CEM leukemia it was 64.5%; in the test on MOLT-4 leukemia it was 37.4%; in the test with RPMI-8226 leukemia it was 51.9%; in the test on OVCAR-8 ovarian, 74.4%; with OVCAR-5 ovarian, 81.9%. The growth in the test on OVCAR-4 ovarian is 70.2%; in the test on SK-OV-3 ovarian, 74.4%; in the test with IGROV1 ovarian it was 69.7%; in the test with OVCAR-3 ovarian, 82.9%; with HS 578T breast, 60.9%; with NCI/ADR-RES ovarian, 66.3%.
Consider `CCS(=O)(=O)CCCl`, for which the growth was 102% in the test with SK-MEL-2 melanoma; 89.6% in the test with EKVX NSCLC; 97.8% in the test with SN12C renal; 96.5% in the test with TK-10 renal; 97.3% with ACHN renal; 101% with CAKI-1 renal. Moreover, the growth in the test with A498 renal is 129%; in the test with CCRF-CEM leukemia, 63.6%; with MOLT-4 leukemia, 89.5%; with RPMI-8226 leukemia it was 101%; with OVCAR-8 ovarian, 104%; with OVCAR-5 ovarian, 105%. The growth in the test with OVCAR-4 ovarian is 101%; with SK-OV-3 ovarian, 104%; in the test on IGROV1 ovarian, 107%; in the test on OVCAR-3 ovarian, 116%; in the test on HS 578T breast, 96.4%; in the test on NCI/ADR-RES ovarian, 105%.
Take `O=[N+]([O-])c1cccc(N=Nc2ccc(O)cc2O)c1`: the growth in the test with SK-MEL-2 melanoma is 79.8%; in the test on EKVX NSCLC it was 69.9%; in the test on SN12C renal it was 79.6%; in the test with TK-10 renal it was 65.7%; in the test on ACHN renal, 78.7%; in the test on CAKI-1 renal, 39.1%. Besides, the growth is 66.9% in the test with A498 renal; 50.2% with MOLT-4 leukemia; 43.1% in the test with SR leukemia; 29.6% in the test with RPMI-8226 leukemia; 74.3% in the test on OVCAR-8 ovarian; 143% in the test with OVCAR-5 ovarian. For the same compound, the growth with OVCAR-4 ovarian was 62.3%; in the test with SK-OV-3 ovarian, 101%; in the test with IGROV1 ovarian it was 83.6%; in the test with OVCAR-3 ovarian, 62.4%; in the test with HS 578T breast it was 72.7%; in the test with NCI/ADR-RES ovarian it was 88.8%.
On to `S=c1[nH]ccn1-c1ccccc1Cl`, for which the growth in the test on SK-MEL-2 melanoma is 118%; in the test on EKVX NSCLC it was 112%; in the test on SN12C renal it was 116%; in the test on TK-10 renal, 128%; with ACHN renal it was 101%; in the test with A498 renal, 101%. Also, the growth with CCRF-CEM leukemia was 96.6%; in the test on MOLT-4 leukemia it was 97.4%; in the test with SR leukemia, 101%; in the test on RPMI-8226 leukemia, 95.6%; in the test on OVCAR-8 ovarian, 105%; with OVCAR-5 ovarian it was 114%. Further, the growth is 108% in the test with IGROV1 ovarian, 98.2% in the test on OVCAR-3 ovarian, 142% in the test with HS 578T breast and 115% with NCI/ADR-RES ovarian.
For `CC(C)C1CCCCC1O` (stereo not drawn), the growth in the test with SK-MEL-2 melanoma is 107%; in the test on EKVX NSCLC, 81.9%; with SN12C renal, 102%; in the test with TK-10 renal, 110%; in the test with ACHN renal it was 93.5%; in the test on A498 renal it was 97.2%. Further, the growth with CCRF-CEM leukemia is 99.3%; in the test with MOLT-4 leukemia, 148%; in the test on SR leukemia, 130%; in the test with RPMI-8226 leukemia, 105%; in the test with OVCAR-8 ovarian, 109%; in the test on OVCAR-5 ovarian it was 91%. In addition, the growth is 118% with OVCAR-4 ovarian; 109% in the test on SK-OV-3 ovarian; 130% with IGROV1 ovarian; 117% with OVCAR-3 ovarian; 105% in the test with HS 578T breast; 104% in the test with NCI/ADR-RES ovarian.
